± gives the standard deviation of the averaged measurements. In all, about 33,000 sequences were measured (“E-score (rank enrichment, -0.5 to 0.5)”: median about -0.0075, highest 2% from about 0.23 on). Shown is part of a subset that was picked to be rich in the highest values.
Each sequence was assayed on WT Max(13-93) synthetic (M65Nle) (assay: PBM 8-mer E-score (E-score (rank enrichment, -0.5 to 0.5)); higher = stronger preferential binding).
Protocol: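 Protein binding microarray (universal PBM chip covering all 10-mers in fixed probe flanks) with chemically synthesized human Max(13-93) bHLH-LZ analogs (not full-length Max) bearing noncanonical residues (hArg, Tha, Aib, Nle at 65) and aromatic Cys staples. Read-out per 8-mer (and its reverse complement): E-score (rank-based enrichment, -0.5 to 0.5) and Z-score of median probe intensity.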

| Sequence | PBM 8-mer E-score |
| --- | --- |
| ATGTTTGG | 0.147 ± 0.042 |
| GCATGATA | 0.273 ± 0.01 |
| CATAATCA | 0.101 ± 0.028 |
| AGTGGCAT | 0.077 ± 0.041 |
| GCCTACAC | -0.0291 ± 0.029 |
| GAAAACTC | -0.0313 ± 0.025 |
| AACATACG | 0.246 ± 0.04 |
| ACAATGAG | 0.137 ± 0.029 |
| CAGGTGCG | -0.186 ± 0.068 |
| CATGTGGG | 0.257 ± 0.075 |
| TATGTGCA | 0.16 ± 0.02 |
| ATACATTG | 0.168 ± 0.05 |
| CTATAATA | 0.125 ± 0.03 |
| TCAGTACA | -0.0447 ± 0.075 |
| ACAGCGTG | 0.235 ± 0.013 |
| ATGTTAAG | 0.107 ± 0.028 |
| GACGTGCC | -0.0759 ± 0.054 |
| ATTTATAA | 0.241 ± 0.035 |
| GCGTGGGA | 0.238 ± 0.035 |
| ATCACTGA | -0.0485 ± 0.06 |
| AAACATGC | 0.248 ± 0.021 |
| GTATAACA | 0.202 ± 0.035 |
| AAGCGGCC | -0.276 ± 0.054 |
| ACGCCAGT | -0.159 ± 0.098 |
| CAAACATG | 0.17 ± 0.13 |

| Sequence | PBM 8-mer E-score |
| --- | --- |
| GGATAAAA | 0.116 ± 0.12 |
| CTTTTTGC | 0.046 ± 0.063 |
| ACGAGTCG | -0.0792 ± 0.021 |
| AGCTAACT | -0.0391 ± 0.11 |
| AAATGTAA | 0.0766 ± 0.017 |
| CAGCCGGG | -0.216 ± 0.054 |
| GGTTATCA | 0.232 ± 0.078 |
| CATGCATC | 0.101 ± 0.018 |
| GAAACAAC | 0.034 ± 0.041 |
| AGATGTGA | 0.16 ± 0.038 |
| ATATACAG | 0.234 ± 0.0072 |
| CCACGTTC | 0.0954 ± 0.045 |
| GTTTCCTA | 0.257 ± 0.11 |
| ATCGCGCA | -0.034 ± 0.026 |
| ATTCCGGC | -0.2339 ± 0.0017 |
| CCGTGGCA | -0.0466 ± 0.052 |
| CCAATTCA | 0.237 ± 0.0091 |
| CTCCAAAG | -0.102 ± 0.047 |
| ACCTTCCC | -0.0595 ± 0.1 |
| TAGGTGCA | 0.0931 ± 0.075 |
| AGATAATA | 0.131 ± 0.045 |
| CGTATCTA | -0.0295 ± 0.068 |
| ACAAACAG | -0.0244 ± 0.058 |
| TATCTGCA | 0.0121 ± 0.066 |
| ACATGGTG | 0.233 ± 0.045 |

| Sequence | PBM 8-mer E-score |
| --- | --- |
| TGCCCGCA | 0.0712 ± 0.065 |
| CACATGAA | 0.1797 ± 0.00019 |
| GACAATAC | 0.202 ± 0.02 |
| ATCCCTCC | 0.0287 ± 0.088 |
| AACCACGA | 0.198 ± 0.016 |
| AGACAACC | 0.0303 ± 0.033 |
| ACTTAATA | 0.21 ± 0.015 |
| CCGTGGAG | -0.163 ± 0.06 |
| TTGAAAAA | 0.234 ± 0.043 |
| CCACCTGG | 0.0162 ± 0.071 |
| AGACTGGC | -0.174 ± 0.07 |
| CGTGTGCC | 0.146 ± 0.14 |
| GTCGCCGA | -0.0844 ± 0.015 |
| GGCTACCC | -0.19 ± 0.032 |
| CAAAGTAA | 0.0802 ± 0.022 |
| ATACGATC | -0.0258 ± 0.1 |
| CCAAAAAA | 0.171 ± 0.017 |
| CAAAACGA | 0.0654 ± 0.066 |
| CTGACCAA | -0.00243 ± 0.0086 |
| AATGTATA | 0.211 ± 0.048 |
| ACCGGCAC | 0.0185 ± 0.12 |
| CCTTTGCG | 0.00668 ± 0.0019 |
| AGATGTAG | 0.0391 ± 0.11 |
| CTATATTA | 0.221 ± 0.015 |
| AGACGTGA | 0.103 ± 0.038 |

| Sequence | PBM 8-mer E-score |
| --- | --- |
| CATATAAA | 0.295 ± 0.098 |
| ATGTAAAT | 0.224 ± 0.021 |
| TCGTGCAA | 0.131 ± 0.057 |
| CACGCTCG | 0.266 ± 0.035 |
| CCGAAAGA | -0.0212 ± 0.033 |
| AGCCGGAC | -0.207 ± 0.036 |
| GAAGTTCC | -0.122 ± 0.051 |
| CTGACACA | -0.0349 ± 0.034 |
| AGATGCGG | -0.0543 ± 0.14 |
| AAAGTACG | 0.0681 ± 0.065 |
| GTTGTTTA | 0.212 ± 0.071 |
| AGCACGCG | 0.258 ± 0.035 |
| CGACTAAA | -0.00903 ± 0.06 |
| CATAAATA | 0.313 ± 0.0091 |
| GCGGCAAC | -0.106 ± 0.026 |
| GAGAGCTA | 0.1 ± 0.073 |
| ATCTGATC | -0.138 ± 0.17 |
| AAGCAGGC | -0.0736 ± 0.011 |
| ATATGGTA | 0.241 ± 0.069 |
| TGGGACAA | 0.233 ± 0.12 |
| GACGAATA | 0.17 ± 0.011 |
| ACACGTAT | 0.192 ± 0.027 |
| AATATATT | 0.197 ± 0.047 |
| GGTGTAAC | -0.0257 ± 0.043 |
| AGACGTCG | -0.117 ± 0.066 |

| Sequence | PBM 8-mer E-score |
| --- | --- |
| AAAGAAAC | 0.0488 ± 0.013 |
| ACCCCGTG | 0.0605 ± 0.035 |
| AAAATGAT | 0.249 ± 0.13 |
| GGATGTTA | 0.0759 ± 0.064 |
| AAAACCTA | 0.259 ± 0.038 |
| AAAATACA | 0.0792 ± 0.0013 |
| GTATGTCA | 0.246 ± 0.028 |
| ATGTGTCA | 0.175 ± 0.069 |
| CGGCAACA | -0.15 ± 0.01 |
| ACATATAA | 0.309 ± 0.078 |
| CTTGATTA | 0.12 ± 0.025 |
| CGATCGTC | -0.278 ± 0.042 |
| GATATTAC | 0.237 ± 0.02 |
| CTGTCATA | 0.113 ± 0.023 |
| TGATCGAA | 0.0153 ± 0.063 |
| ATACCACC | 0.121 ± 0.028 |
| AAACATAC | 0.233 ± 0.027 |
| AATGATAA | 0.146 ± 0.062 |
| CCATGATC | -0.0246 ± 0.092 |
| GGCTGGAA | -0.0381 ± 0.036 |
| AAAACAGC | 0.0957 ± 0.12 |
| CCTTTCAC | 0.0141 ± 0.092 |
| ATAGCGGC | -0.135 ± 0.21 |
| ACCCGCCC | 0.0569 ± 0.092 |
| AAATGACC | 0.0445 ± 0.18 |

| Sequence | PBM 8-mer E-score |
| --- | --- |
| GCGTGTCC | 0.127 ± 0.037 |
| AAATTATA | 0.237 ± 0.0041 |
| CGGAAAGC | -0.0958 ± 0.16 |
| ACGCTACA | 0.275 ± 0.013 |
| CCGTGAAA | -0.0191 ± 0.012 |
| ATTTCTAC | 0.247 ± 0.043 |
| CCATTTTA | 0.0902 ± 0.15 |
| ATATTTAA | 0.302 ± 0.021 |
| AAATGGGC | -0.1 ± 0.011 |
| GACATAAC | 0.17 ± 0.0081 |
| AAAGCATA | 0.211 ± 0.026 |
| AAAAAGGC | 0.109 ± 0.096 |
| CAATGGTA | 0.15 ± 0.041 |
| CATGTGTC | 0.216 ± 0.053 |
| CTAGACGC | -0.0678 ± 0.01 |
| CCTGATGA | -0.114 ± 0.085 |
| CAGACACG | -0.0764 ± 0.14 |
| CAAGCTCA | -0.35 ± 0.017 |
| CCATACAG | -0.026 ± 0.18 |
| AATTTATA | 0.301 ± 0.057 |
| GTCGCATA | 0.127 ± 0.004 |
| AAGGCGTC | -0.0911 ± 0.022 |
| ACAACCCC | 0.257 ± 0.052 |
| ACTAGTAA | 0.256 ± 0.1 |
| ACCCACGT | 0.359 ± 0.02 |

| Sequence | PBM 8-mer E-score |
| --- | --- |
| GCGTGTTA | 0.242 ± 0.043 |
| GATGACAC | 0.0335 ± 0.0041 |
| GTGCATCA | 0.0702 ± 0.089 |
| AAGTGTTG | 0.2 ± 0.0011 |
| AGGAAAAT | 0.102 ± 0.051 |
| CAGCATGA | 0.128 ± 0.022 |
| AAAGATAA | 0.234 ± 0.029 |
| CGGGAAAC | -0.106 ± 0.079 |
| AAAGACAC | 0.279 ± 0.032 |
| CAAATATA | 0.137 ± 0.06 |
| ATGTGTTG | 0.247 ± 0.035 |
| CAATATAG | 0.117 ± 0.021 |
| CGTATCCC | -0.27 ± 0.076 |
| CGTTGCCA | 0.0775 ± 0.02 |
| ACAATGCC | 0.0109 ± 0.11 |
| ACATACGA | 0.237 ± 0.015 |
| ACAAACAC | 0.268 ± 0.053 |
| CGTGTTTA | 0.274 ± 0.019 |
| ACGCACAA | 0.0902 ± 0.052 |
| AAATGTGA | 0.026 ± 0.14 |
| CTTGTTGC | 0.124 ± 0.046 |
| ATCACACC | 0.0527 ± 0.072 |
| CACGAGGA | 0.217 ± 0.02 |
| ATCCGAAA | -0.03 ± 0.061 |
| AGGTGGTC | -0.0706 ± 0.0051 |

Reference: the supplement of paper PMC12636033
